Records with an inconclusive call do not appear. Where a call stands in place of a potency, no number is given. Activity calls are given as the source filed them. Calls follow the shape of the dose curve; as a rule, active = well fitted inhibition curve with a large enough effect; inconclusive = small, poorly fitted or top-dose-only effect; inactive = no such curve, though single readings can be large or run the other way.

One experiment is described as follows: qHTS assay for measurement of the activity of small molecule inhibitors on Zika virus induced Caspase-3 activity in human astrocytoma cells (AID 1224859). The settings on record: SNB-19 ZIKV-induced caspase-3/7, luminescence, 6 h; series mostly up to 45.7 µM. The essentials:
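A cell-based luminescent caspase-3/7 assay used SNB-19 cells infected with ZIKV (2 FFU/cell) for 6 h following 1 h compound pretreatment.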
Background: In qHTS, concentration-response curves come from the screen itself.
With `O=C(O)CCC(=O)OC[C@@H](NC(=O)C(Cl)Cl)[C@H](O)c1ccc([N+](=O)[O-])cc1`, the result was inactive.
The same measure, in the same setting: the value for `COc1ccc([C@@H]2Sc3ccccc3NC(=O)[C@@H]2O)cc1` was “inactive”; that for `CC(C)CCCC(C)NCCC(C)C` (centres undefined) was “inactive”; that for `Nc1c[n+](N2CCOCC2)no1` was “inactive”.
The same measure, in the same setting: for `C[C@H]1C[C@H]2[C@@H]3CCC4=CC(=O)C=C[C@]4(C)[C@H]3C(=O)C[C@]2(C)[C@@]1(O)C(=O)CO` the value was “inactive”; for `Cc1c(C)c2c(c(C)c1OC(=O)CCC(=O)OCCO)CC[C@@](C)(CCC[C@H](C)CCC[C@H](C)CCCC(C)C)O2`, “inactive”; for `COC(=O)C1=C(C)NC(C)=C(C(=O)OCCc2ccc(N3CCN(C(c4ccccc4)c4ccccc4)CC3)cc2)C1c1cccc([N+](=O)[O-])c1` (centres undefined), “inactive”.
On the same count and under the same terms, for `Cc1ccc(Cl)c(OCC(O)CNC(C)(C)C)c1` (centres undefined) the value was “inactive”; for `CCOC(=O)OCC/C(SC(=O)OCC)=C(\C)N(C=O)Cc1cnc(C)nc1N`, “inactive”; for `Cc1c(F)cc2c(=O)c(C(=O)O)cn3c2c1CCC3C` (centres undefined), “inactive”.
As to `CC(C)(Oc1ccc(Cl)cc1)C(=O)OCCCOC(=O)C(C)(C)Oc1ccc(Cl)cc1`, the call was inactive.
Still for that read-out and setting: the value for `OCc1cccnc1` was “inactive”; that for `O=C(O)CCCC[P+](c1ccccc1)(c1ccccc1)c1ccccc1` was “inactive”.
On the same count and under the same terms, for `O=C(O)Cn1cnnn1` the value was “inactive”.
Still for that read-out and setting: for `O=C(Oc1ccccc1)c1cccc(C(=O)Oc2ccccc2)c1` the value was “inactive”.
Turning to `Cc1cc(C(C)(C)C)c(O)c(C(C)(C)C)c1`, the molecule was called inactive.
The same measure, in the same setting: for `Nc1c2ccccc2nc2ccccc12` the value was “inactive”; for `CC(C)(C)C(=O)OCOC(=O)C1N2C(=O)CC2S(=O)(=O)C1(C)C` (centres undefined), “inactive”.
The same measure, in the same setting: the value for `Cc1[nH]cnc1-c1ccc(Cl)cc1` was “inactive”; that for `CC(NN)c1ccccc1` (centres undefined) was “inactive”.
Same read-out and setting: for `CCN1C(=O)c2ccccc2C1Nc1ccc(OCCN2CCCCC2)cc1` (centres undefined) the value was “inactive”.

Another experiment in a line: P-glycoprotein substrates identified in KB-3-1 adenocarcinoma cell line, qHTS therapeutic library screen (AID 1346986). Also: nearly all actives have a fitted effect of over 60% in size.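 Also: potency is read from the fitted curve at half-maximal effect; potency is for cytotoxicity meaning loss of cell viability.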 The settings on record: KB-3-1 parental cells viability, CellTiter-Glo, 72 h; series mostly up to 44.5 µM. The gist of the method: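 72 h cell-killing screen, 500 cells/well, CellTiter-Glo luminescence. Paired lines KB-3-1/KB-8-5-11; P-gp dependence checked by tariquidar co-treatment and HEK-293 MDR-19 versus empty-vector cells.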
With `CC(C)=CCNc1ncnc2c1ncn2[C@@H]1O[C@H](CO)[C@@H](O)[C@H]1O`, the Potency is 5.8 µM (active).
The same measure, in the same setting: for `CCCCC(O)/C=C(C)/C=C/C=C/C(=O)N1CCCC1=O` (centres undefined) the value was “inactive”; for `CCN1C(=O)c2ccccc2C1Nc1ccc(OCCN2CCCCC2)cc1` (centres undefined), “inactive”.

The values are drawn from PubChem BioAssay (NCATS).
